Source: PubChem BioAssay (National Center for Advancing Translational Sciences (NCATS))
This is one part of a sample in which hits are shown more often than they occur.
DT40 TDP1 CPT – qHTS for Inhibitors of human tyrosyl-DNA phosphodiesterase 1 (TDP1): qHTS in cells in presence of CPT; Potency, µM (doses to about 46.2 µM), for the others: at the top dose activity change, negative = growth inhibition, most hits filed as inhibitors; actives 12% (n = 420,000); chicken DT40 Tdp1-/-;hTDP1 cells + 20 nM CPT, ATP luminescence, 48 h; note: potency is the fitted concentration of half-maximal effect; nearly all actives have a fitted effect of over 55% in size
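Chicken DT40 Tdp1-/- cells stably complemented with human TDP1 were seeded at 400 cells/well in medium containing 20 nM camptothecin, exposed to pin-transferred compounds, and grown at 37 °C for at least 48 hr. Viability was read as ATP luminescence.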
HT1080NT lethal – qHTS for induction of synthetic lethality in tumor cells producing 2HG: qHTS for the HT-1080-NT fibrosarcoma cell line; HT-1080-NT fibrosarcoma viability, CellTiter-Glo ATP luminescence, 48 h; actives 1.6% (n = 360,000); Potency, µM (highest dose often 46.1 µM), inactives show at the top dose activity, negative = less viability, actives largely listed as cytotoxic;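 note: NT is the 2HG producing partner of a matched IDH1 knockdown line; potency is the fitted concentration of half-maximal effect; 0% = DMSO-treated cells and -100% = media-only wells without cells; nearly all actives have a fitted effect of over 55% in size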
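Luminescent CellTiter-Glo readout after 48 hours of compound exposure at 37 degrees C defined viability of HT-1080-NT cells. Activity was normalized to DMSO wells and cell-free media wells; concentration-response curves were fitted and assigned curve classes.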
HT1080 IDH1KD tx – qHTS for induction of synthetic lethality in tumor cells producing 2HG: qHTS for the HT-1080-IDH1KD cell line; HT-1080 IDH1 knockdown viability, ATP luminescence, 48 h; Potency, µM (top dose mostly 46.1 µM), without a hit: at the top dose activity, negative = toxicity, hits mostly cytotoxic; actives 2% (n = 360,000); AID 686971, 2013;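 note: potency is the fitted concentration of half-maximal effect; 0% = DMSO wells and -100% = cell-free medium wells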
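In this qHTS, HT-1080 cells depleted of IDH1 are exposed for 48 h at 37 °C to compound titrations. Toxicity is scored from CellTiter-Glo luminescence, with DMSO as full viability and medium alone as none.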
DT40 TDP1 no CPT – qHTS for Inhibitors of human tyrosyl-DNA phosphodiesterase 1 (TDP1): qHTS in cells in absence of CPT; DT40 Tdp1-/- hTDP1 cells, no CPT, ATP luminescence, 48 h; Potency, µM (series often up to 46.2 µM), without a hit: at the top dose activity change, negative = growth inhibition, usual class: inhibitors; actives 15% (n = 420,000); AID 686978, 2013; note: potency is the fitted concentration of half-maximal effect; nearly all actives have a fitted effect of over 55% in size
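Camptothecin absent (DMSO only). Human TDP1-complemented DT40 knockout cells, 400 cells/well, 37 °C for minimum 48 hr; ATP measured via CellTiter-Glo, 30 min dark incubation, luminescence.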
12-LOX inh – Primary qHTS assay for inhibitors of human arachidonate 12S-lipoxygenase (ALOX12): Round 2; actives 1.1% (n = 580,000); purified 12hLO, xylenol orange hydroperoxide absorbance; Potency, µM (series often up to 108 µM), for inactives: at the top dose activity change, negative = inhibition, usual class: inhibitors; AID 1671190, 2021; Polyunsaturated fatty acid lipoxygenase ALOX12 (Homo sapiens), P18054; note: potency is the fitted concentration of half-maximal effect
Target sequence (P18054 whole entry, looked up): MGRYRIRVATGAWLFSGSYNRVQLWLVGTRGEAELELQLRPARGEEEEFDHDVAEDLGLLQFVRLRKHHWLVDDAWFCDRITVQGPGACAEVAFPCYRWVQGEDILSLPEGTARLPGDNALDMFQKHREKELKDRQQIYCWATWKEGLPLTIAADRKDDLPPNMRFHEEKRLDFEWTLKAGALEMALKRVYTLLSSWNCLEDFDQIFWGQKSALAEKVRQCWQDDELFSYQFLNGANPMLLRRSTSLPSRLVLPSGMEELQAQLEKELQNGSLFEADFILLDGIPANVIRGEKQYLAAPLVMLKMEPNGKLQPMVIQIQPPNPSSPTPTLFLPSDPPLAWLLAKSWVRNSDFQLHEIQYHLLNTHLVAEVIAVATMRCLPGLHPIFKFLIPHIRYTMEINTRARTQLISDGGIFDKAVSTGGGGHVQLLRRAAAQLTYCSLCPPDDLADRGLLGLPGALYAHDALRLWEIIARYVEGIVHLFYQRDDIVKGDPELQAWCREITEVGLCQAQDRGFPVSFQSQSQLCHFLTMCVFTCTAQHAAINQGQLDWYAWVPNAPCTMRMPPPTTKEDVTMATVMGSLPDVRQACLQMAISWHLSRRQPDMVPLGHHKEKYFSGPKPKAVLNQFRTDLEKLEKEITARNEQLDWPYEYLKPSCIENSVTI
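Hydroperoxide product was detected by ferrous iron/xylenol orange as the 573 to 405 nm absorbance ratio. Arachidonic acid at 40 uM (final) was turned over for 30 min at room temperature by 150 nM human 12hLO, pH 7.0 Hepes buffer, after 15 min compound preincubation.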
IL1B secr inh – qHTS for Inhibitors of Inflammasome Signaling: IL-1-beta AlphaLISA Primary Screen | actives 4.7% (n = 360,000) | THP-1 LPS/ATP IL-1B secretion, AlphaLISA, 16 h; stronger effect = lower value | activity change, % at 57.5 µM; in the data active = activity change below about -50%; inconclusive = mostly about -30% to -49%
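Secreted IL-1B measured by AlphaLISA bead assay after 16 h compound exposure of THP-1 cells; compounds (final up to 57.5 uM) added 1 h before LPS (250 ng/mL) and ATP (1.25 mM) stimulation; lower signal means less secretion.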
An asterisk follows results filed as active; ? = inconclusive; . = no result shown; ! = not confirmed by another sample; [ ] = another dose, or the depositor's remark. Unless noted, calls come from the whole dose curve; as a rule, active = well fitted curve in the direction sought with a large enough effect; inconclusive = small, poorly fitted or top-dose-only effect, or another doubt; inactive = no such curve, though single readings can be large; an effect the other way counts as inactive or inconclusive. Unless noted, % is set by controls: 0 for no effect and ±100 for the full control effect.

SMILES | DT40 TDP1 CPT | HT1080NT lethal | HT1080 IDH1KD tx | DT40 TDP1 no CPT | 12-LOX inh | IL1B secr inh
CN(c1ncccc1CNC(=O)CN1CCCC1=O)C1CCCCC1 | . | . | . | . | 6% | .
COc1ccc(C(C(=O)NC2CCCC2)N(C(=O)c2ccoc2C)c2cc(C)cc(C)c2)cc1 (configuration not stated) | 26µM* | -17% | -30% | 29µM* | 12% | ?
COC(=O)CN1C(=O)[C@@H]2C[C@@H](O)CN2C2(CN(Cc3ccccn3)C2)C1=O | . | . | . | . | 93%[176 µM] | .
CCCCCNC1=CC(=O)CC(c2ccccc2)C1 (configuration not stated) | ? | ? | -11%[9.24 µM] | 18µM* | 27% | -3
COc1ccc([N+](=O)[O-])cc1NC(=O)CSc1nc(C)cc(C)n1 | 16µM* | -8% | -6% | ? | 0% | 27
CCOC(=O)c1cccc(NC(=O)c2cc3sccc3n2C)c1 | ? | -8% | ? | 21µM* | 10% | 1
COCCCn1c(SCc2nnc(-c3ccc(OC)c(OC)c3)o2)nnc1-c1ccncc1 | -3% | -3% | -9% | -18% | 444% | -3
O=C(CCC[C@@H]1[C@H]2CCCN3CCC[C@@H](CN1C(=O)c1ccsc1)[C@@H]23)NCC1CC1 | . | . | . | . | 32% | .
COc1cccc(-n2cnc3c(sc4nc(N5CCOCC5)c5c(c43)CCCC5)c2=O)c1 | ? | 23% | 17% | 18µM* | 19% | -54*
COC(=O)Cc1c(C)nc2nc(NCc3cc(F)cc(F)c3)[nH]n2c1=O | . | . | . | . | 0% | .
C[N+](C)(CCCCCI)c1ccc(/C=C/c2nc3ccccc3s2)cc1 | 1µM* | . | . | 0.56µM* | . | .
O=C(CC1CCCC1)Nc1ccc2c(c1)-c1ccccc1C2 | . | . | . | . | 9% | .
O=Cc1ccc(-c2cccnc2)o1 | . | . | . | . | 19% | .
CCOC(=O)C1=C(C)NC(SCC(=O)OC)=C(C#N)C1c1ccc(C(=O)OC)cc1 (configuration not stated) | ? | 2% | -2% | 23µM*! | 33% | 5
CCCC(C)NC(=O)c1cccc2c(C)c(C)[nH]c12 (configuration not stated) | . | . | . | . | 1% | .
O=C(CCCOc1ccccc1)N1CCN(S(=O)(=O)c2ccc(Cl)cc2)CC1 | ? | -3% | 3% | -28% | -30% | 3
COc1cc(OC)c2c(-c3ccccc3)cc(=O)oc2c1C(CCN1CCCC1)c1ccc2c(c1)OCO2 (configuration not stated) | ? | -22% | ? | ? | 14% | -21
OC(CNCc1ccco1)COc1ccccc1 (configuration not stated) | 1.2µM* | -6% | -23% | -41% | 441% | 7
O=C(NCCc1ccccc1)C(=O)NCC1OCCN1S(=O)(=O)c1ccc(Br)cc1 (configuration not stated) | ? | -12% | -4% | 16µM* | 3% | 6
CC1(C)Cc2nc3oc4c(=O)n(CC(=O)Nc5ccccc5)cnc4c3cc2CO1 | -27% | -1% | 0% | -18% | 2% | 63
COc1ccccc1Nc1nc(NCCC(C)C)nc(N)c1[N+](=O)[O-] | ? | 8% | 6% | 18µM* | ? | 6
O=C(O)c1ccc2oc(C(=O)c3ccccc3)cc2c1 | . | . | . | . | 0% | .
O=C(NC(NC(=S)Nc1c(Cl)cccc1Cl)C(Cl)(Cl)Cl)c1cccc([N+](=O)[O-])c1 (configuration not stated) | 21µM* | ? | ? | 12µM* | ? | -26
COc1ccc(Cn2c(-c3ccc(C)cc3)nc3c(c(=O)c4ccccc4n3C)c2=O)cc1 | 15µM* | ? | ? | ? | -17% | 1
O=C(Nc1cccs1)NC1CCCC1 | 3% | 4% | 6% | 4% | ? | 10
SMILES | DT40 TDP1 CPT | HT1080NT lethal | HT1080 IDH1KD tx | DT40 TDP1 no CPT | 12-LOX inh | IL1B secr inh
CC(C)(C)OC(=O)N1CCC[C@@H]1C(=O)NCc1ccccc1 | . | . | . | . | 0% | .
COc1ccc(Nc2cc(C(=O)NCCCOC(C)C)c3ccccc3n2)c(OC)c1 | 16µM* | 1% | 13% | 16µM* | -7% | -6
O=C(Cc1c[nH]c2ccccc12)N1CCC(Cc2nncn2-c2ccccc2)CC1 | . | . | . | . | 16% | .
CCCCn1nc(C(=O)Nc2cc(F)ccc2C)c2ccccc2c1=O | . | . | . | . | 0% | .
O=C(Nc1ccccc1Cl)c1cc(C2CCCCN2C(=O)c2ccccc2)on1 (configuration not stated) | 29µM* | 19% | ? | ? | 13% | 9
O=C(Nc1ccc2c(c1)OCO2)Nc1ccc2c(c1)OCO2 | -11% | -11% | -20% | 7% | -1% | -29
CCOC(=O)c1cccc(NC(=O)CCn2c(-c3ccc(F)cc3)cc(C(=O)OCC)c2C)c1 | 21µM* | . | . | 13µM* | -29% | .
COc1ccc(CC(=O)Nc2ccc([C@@H](O)[C@H]3COCC(=O)N3CC3CCCCC3)cc2)cc1 | . | . | . | . | 21% | .
COc1cnc(-c2ccccc2)nc1Oc1ccccc1C | ? | 0% | -4% | ? | ? | 12
CCc1ccc(-c2nc(CCl)cs2)cc1 | 12µM* | -3% | -2% | ? | -16% | -23
CC(C)(C)OC(=O)N1CCC(c2c(C(=O)NCCN3CCc4ccccc4C3)cnn2-c2ccc(F)cc2F)CC1 | 21µM* | . | . | 12µM* | -18% | .
Cc1cccc(N2CCN(C(=O)c3cnn(-c4ccccc4Cl)c3C3CCN(C(=O)OC(C)(C)C)CC3)CC2C)c1 (configuration not stated) | ? | . | . | 13µM* | -5% | .
CCOC(=O)C1CCCCN1C(=O)/C(=C/c1ccc(OC)cc1)c1ccc(OC)c(OC)c1 (configuration not stated) | 18µM* | 10% | 14% | ? | -4% | -11
CCOc1ccc(-n2cc(-c3ccccc3)c3c(=O)[nH]cnc32)cc1 | -6% | -23% | -23% | ? | ? | -67*
Cc1ccc(C(=O)NC2Cc3ccccc3C2)cc1 | . | . | . | . | -33% | .
COC(=O)c1ccc2nc(-c3cccc(Cl)c3)c(Cc3ccccc3)n2c1 | 21µM* | 5% | -15% | 10µM* | 0% | 29
